Measured values reported in PubChem BioAssay (NCI).
Compounds without any hit were thinned out: in the full panel of roughly 79,000, 15% have a hit. A number with no mark means an inactive call. The source made the active and inactive calls. No stated cut-off is given here; in the data, active means growth inhibition above about 70%; inactive means the rest.

Assays:
[1] = NCI Yeast Anticancer Drug Screen. Data for the rad50 strain (AID 155);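 further: 0% = growth of vehicle-only cultures of the same strain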; conditions: S. cerevisiae rad50 strain growth inhibition, hits give high values
Summary of the method: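 Compounds were tested on a yeast strain with an engineered DNA damage repair alteration; the reported value is growth inhibition normalised to vehicle treatment.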

[2] = NCI Yeast Anticancer Drug Screen. Data for the mec2-1 strain (AID 157); conditions: S. cerevisiae mec2-1 strain, hits give high values
Summary of the method: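 Using mec2-1 yeast: add compound, measure growth, express inhibition versus vehicle-treated cultures.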

[3] = NCI Yeast Anticancer Drug Screen. Data for the sgs1 mgt1 strain (AID 161);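 further: 0% = growth of cultures given vehicle only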; conditions: S. cerevisiae sgs1 mgt1 strain, hits give high values
Summary of the method: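 Growth of a repair-deficient yeast mutant was monitored after compound treatment and expressed as inhibition relative to vehicle-treated cultures.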

[4] = NCI Yeast Anticancer Drug Screen. Data for the cln2 rad14 strain (AID 165);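 further: 0% = growth equal to vehicle treated cultures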; conditions: S. cerevisiae cln2 rad14 strain, hits give high values
Summary of the method: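 Yeast strain cln2 rad14, bearing defects in cell cycle control and DNA repair, serves as the test system; values reflect growth inhibition compared with vehicle.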

[5] = NCI Yeast Anticancer Drug Screen. Data for the bub3 strain (AID 167); conditions: S. cerevisiae bub3 mutant strain, hits give high values
Summary of the method: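 Growth of a checkpoint-deficient yeast mutant is measured after compound exposure. Values represent inhibition relative to vehicle.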

[6] = NCI Yeast Anticancer Drug Screen. Data for the mlh1 rad18 strain (AID 175); conditions: S. cerevisiae mlh1 rad18 strain growth inhibition, hits give high values
Summary of the method: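 Steps: expose repair-defective yeast to compound; measure growth; express inhibition against vehicle-treated controls.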

[7] = at 5.0 µM (retest, dose inferred, filed as 0.5)
[8] = at 50.0 µM (retest, dose inferred, filed as 5.0)

Structure (SMILES) | growth inhibition [1, 7] | growth inhibition [1, 8] | growth inhibition ([1]; at 50.0 µM) | growth inhibition [2, 7] | growth inhibition [2, 8] | growth inhibition ([2]; at 50.0 µM) | growth inhibition [3, 7] | growth inhibition [3, 8] | growth inhibition ([3]; at 50.0 µM) | growth inhibition [4, 7] | growth inhibition [4, 8] | growth inhibition ([4]; at 50.0 µM) | growth inhibition [5, 7] | growth inhibition [5, 8] | growth inhibition ([5]; at 50.0 µM) | growth inhibition [6, 7] | growth inhibition [6, 8] | growth inhibition ([6]; at 50.0 µM)
CCC(=O)OCN1C(=O)C=CC1=O | 11% | 99% (active) | 99% (active) | 3% | 100% (active) | 99.3% (active) | -4% | 100% (active) | 99.2% (active) | 14% | 99% (active) | 98.9% (active) | 10% | 100% (active) | 99.3% (active) | 20% | 99% (active) | 99% (active)
CN(C)c1ccc(C2C=C(c3ccccc3)Oc3ccccc32)cc1 (stereo not given) | 97% (active) | 96% (active) | 96.7% (active) | 94% (active) | 96% (active) | 97% (active) | 97% (active) | 97% (active) | 96.9% (active) | 92% (active) | 94% (active) | 95.8% (active) | 93% (active) | 97% (active) | 95.8% (active) | 95% (active) | 96% (active) | 96.8% (active)
N#CC(C#N)=C(c1ccccc1)c1ccccc1 | -8% | 99% (active) | 97.4% (active) | 13% | 100% (active) | 99.5% (active) | 18% | 99% (active) | 99.4% (active) | -33% | 99% (active) | 99.5% (active) | -6% | 100% (active) | 99.3% (active) | -4% | 100% (active) | 99.4% (active)
CCC1CCC(CC)C1=O (stereo not given) | 1% | 5% | 94.2% (active) | -2% | -1% | 93.9% (active) | 0% | 3% | 51.6% | -2% | 3% | 36.5% | 2% | 4% | 97.4% (active) | -2% | 7% | 43.2%
CN(C)c1c([N+](=O)[O-])cc(N2C(=O)C=CC2=O)cc1[N+](=O)[O-] | 81% (active) | 91% (active) | 91.8% (active) | 88% (active) | 98% (active) | 93.2% (active) | 23% | 100% (active) | 93.8% (active) | 50% | 99% (active) | 90.8% (active) | 47% | 96% (active) | 92.3% (active) | 80% (active) | 96% (active) | 90.7% (active)
O=C1C(c2ccccc2)=S=C2C=CC=CN12 | 2% | 67% | 85.2% (active) | -1% | 41% | 41.1% | 2% | 79% (active) | 16.8% | -1% | 17% | -0.75% | -4% | 72% (active) | 41.5% | 19% | 95% (active) | 79.3% (active)
CCCCCCCCCCCCCCCCCC(=O)OCC(COC(=O)CCCN)OC(=O)CCCN (stereo not given) | 18% | 99% (active) | 98.7% (active) | 9% | 99% (active) | 97.5% (active) | 3% | 99% (active) | 98% (active) | 5% | 96% (active) | 69% | 5% | 99% (active) | 98.6% (active) | 32% | 99% (active) | 97.5% (active)
N#CC1C=C(Cl)c2ccc(Cl)cc2N1C(=O)c1ccccc1 (stereo not given) | 2% | 96% (active) | 98.8% (active) | 17% | 99% (active) | 99.2% (active) | 3% | 99% (active) | 99.3% (active) | 2% | 99% (active) | 99.4% (active) | 0% | 98% (active) | 98.3% (active) | 23% | 99% (active) | 99.2% (active)
Cc1c2ccccc2c(C)c2c1ccc1ccccc12 | 73% (active) | 91% (active) | 96.8% (active) | 93% (active) | 91% (active) | 97.5% (active) | 93% (active) | 94% (active) | 97.7% (active) | 60% | 91% (active) | 83.4% (active) | 81% (active) | 93% (active) | 94.3% (active) | 93% (active) | 91% (active) | 98.1% (active)
Clc1ccc2nc3c(c(N4CCOCC4)c2c1)CCCC3 | 94% (active) | 97% (active) | 99% (active) | 92% (active) | 99% (active) | 99.3% (active) | 94% (active) | 98% (active) | 99.2% (active) | 80% (active) | 99% (active) | 98.9% (active) | 53% | 98% (active) | 99.5% (active) | 96% (active) | 98% (active) | 99.2% (active)
CCOC(=O)c1cc2c(nc1N)/C(=C/c1ccccc1)CCCC2 | 39% | 95% (active) | -24.4% | 31% | 96% (active) | -34.6% | 34% | 96% (active) | -29.2% | 19% | 80% (active) | -15.4% | 42% | 97% (active) | -11.4% | 37% | 95% (active) | -21.1%
CCOC1=C(NC(C)=O)C(=O)c2ccccc2C1=O | 5% | 97% (active) | 99% (active) | -7% | 97% (active) | 85.9% (active) | -2% | 98% (active) | 97.3% (active) | 60% | 97% (active) | 83.3% (active) | 8% | 97% (active) | 94.7% (active) | 2% | 98% (active) | 97.7% (active)
Cc1cc2nc(CC(=O)c3ccncc3)c(CC(=O)c3ccncc3)nc2cc1C | 6% | 75% (active) | 78% (active) | 9% | 60% | 53.9% | 10% | 59% | 65.5% | 25% | 84% (active) | 75.2% (active) | 31% | 89% (active) | 61.1% | 12% | 59% | 66.5%
O=[N+]([O-])c1ccc(NCc2ccccc2)c([N+](=O)[O-])c1 | -8% | 69% | 14.6% | -16% | 55% | 31.1% | 4% | 72% (active) | 60.6% | -10% | 62% | -166% | 19% | 86% (active) | 72.7% (active) | -2% | 80% (active) | 68%
COc1ccc(CN(C)c2c(C)ccc3ccccc23)cc1 | 10% | 85% (active) | 5.3% | 2% | 58% | -2.9% | 2% | 78% (active) | 23.3% | 2% | 59% | -15.2% | 1% | 98% (active) | 79.6% (active) | 3% | 78% (active) | 13.2%
CCN(CC)CCOc1ccc(/C(C#N)=C/c2ccc(C(F)(F)F)cc2)cc1 | 36% | 96% (active) | 75.5% (active) | 34% | 99% (active) | 48.6% | 65% | 98% (active) | 90.5% (active) | 48% | 90% (active) | 69.3% | 54% | 98% (active) | 54.1% | 38% | 99% (active) | 90.8% (active)
O=C1c2cc3c(cc2CC1Br)CCC3 (stereo not given) | 99% (active) | 99% (active) | 79.5% (active) | 99% (active) | 100% (active) | 87% (active) | 99% (active) | 99% (active) | 88.3% (active) | 98% (active) | 99% (active) | 90.2% (active) | 99% (active) | 99% (active) | 89.5% (active) | 99% (active) | 99% (active) | 92.4% (active)
CC(=O)N1c2ccccc2C2=NN=C(N(C)C)SC21 (stereo not given) | 6% | 98% (active) | 85.3% (active) | -15% | 98% (active) | 90% (active) | 0% | 98% (active) | 83.8% (active) | -20% | 97% (active) | 83.8% (active) | -14% | 99% (active) | 87.3% (active) | 1% | 97% (active) | 80.5% (active)
O=C(c1ccccc1)c1ccccc1S(=O)(=O)Nc1ccccc1 | -5% | 79% (active) | 62.9% | -2% | 69% | 27.8% | -3% | 77% (active) | 30.2% | -8% | 86% (active) | 62.1% | 4% | 91% (active) | 64.2% | -2% | 87% (active) | 72.8% (active)
O=C(O)c1ccc2c3c(ncnc13)-c1ccccc1C2=O | 22% | 96% (active) | 62% | 43% | 98% (active) | 45% | 10% | 86% (active) | 61% | 36% | 88% (active) | 34.5% | 36% | 90% (active) | 55.5% | 28% | 98% (active) | 74.6% (active)
